Our source for the AC50 and outcome values is PubChem BioAssay (EPA / NIEHS).

Records with an inconclusive call do not appear. Active and inactive are the calls of the source. The calls were made as follows, unless noted: active = hit-call score of the fitted dose curve at least 0.9, where 1 is the maximum; inactive = score below 0.9.

The nature of experiment [1]: BSK_LPS_PGE2: BioMAP Diversity Plus: LPS Assay for Prostaglandin E2 (PGE2) Biomarker Activity (AID 2283082).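 As to AC50: secreted prostaglandin E2 measured by ELISA in LPS-stimulated co-culture.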 Particulars: primary human HUVEC with PBMC; actives raise or lower the signal. The method, boiled down:
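Compounds were added to the LPS co-culture of endothelium and PBMC, and PGE2 was measured by ELISA after 24 h. Responses in either direction were fitted with DMSO as baseline.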

Read-out in experiment [2]: Macrophage colony-stimulating factor (MCSF), CSF1 (gene 1435)
Nature of the experiment: BSK_LPS_MCSF: BioMAP Diversity Plus: LPS Assay for Macrophage colony-stimulating factor (MCSF) Biomarker Activity (AID 2283083). Particulars: primary human HUVEC with PBMC; actives raise or lower the signal. The method in brief: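 HUVEC + PBMC co-culture (human primary), 24 h post-dose; M-CSF by ELISA; gain/loss of signal fitted bidirectionally vs DMSO baseline.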

Read-out in experiment [3]: Tissue Factor, F3 (gene 2152)
The experiment in a line: BSK_LPS_TissueFactor: BioMAP Diversity Plus: LPS Assay for Tissue Factor Biomarker Activity (AID 2283084). Particulars: primary human HUVEC with PBMC; actives raise or lower the signal. The method in brief: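 HUVEC/PBMC co-culture, LPS-activated; CD142 ELISA read 24 h post-dose; bidirectional curve fit vs DMSO negative control.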

Read-out in experiment [4]: Tumor necrosis factor (Homo sapiens) (UniProt P01375)
The experiment in a line: BSK_LPS_TNFa: BioMAP Diversity Plus: LPS Assay for Tumour Necrosis Factor alpha (TNFa) Biomarker Activity (AID 2283085). Particulars: primary human HUVEC with PBMC; actives raise or lower the signal. The method in brief:
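Cells (umbilical vein endothelium plus peripheral blood mononuclear cells) were dosed with chemical, incubated 24 h, then TNFa was quantified by ELISA; values derive from bidirectional fitting with DMSO as baseline.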

Read-out in experiment [5]: Vascular cell adhesion molecule 1 (VCAM1), VCAM1 (gene 7412)
The experiment in a line: BSK_LPS_VCAM1: BioMAP Diversity Plus: LPS Assay for Vascular cell adhesion molecule 1 (VCAM1) Biomarker Activity (AID 2283086). Particulars: primary human HUVEC with PBMC; actives raise or lower the signal. The method in brief:
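Cells are dosed in an LPS-stimulated endothelial/mononuclear co-culture and, after 24 h, VCAM-1 is quantified by ELISA. Activity in either direction is fitted relative to the DMSO negative control.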

Read-out in another experiment: CD38, CD38 (gene 952)
Nature of the experiment: BSK_SAg_CD38: BioMAP Diversity Plus: SAg Assay for CD38 Biomarker Activity (AID 2283087). Particulars: primary human HUVEC with PBMC; actives raise or lower the signal. The method in brief:
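CD38 quantified by ELISA (fluorescence) in a superantigen-activated endothelial cell–PBMC co-culture at 24 h post-dose. Activity fitted in both directions relative to DMSO; parallel SRB and Alamar Blue cytotoxicity read-outs.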

Read-out in the next experiment: CD40, CD40 (gene 958)
Nature of the experiment: BSK_SAg_CD40: BioMAP Diversity Plus: SAg Assay for CD40 Biomarker Activity (AID 2283088). Particulars: primary human HUVEC with PBMC; actives raise or lower the signal. The method, boiled down:
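HUVEC/PBMC co-culture, 24 h post-dose; CD40 by ELISA, fluorescence intensity; bidirectional fit vs DMSO negative control.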

Read-out in another experiment: CD69, CD69 (gene 969)
Nature of the experiment: BSK_SAg_CD69: BioMAP Diversity Plus: SAg Assay for CD69 Biomarker Activity (AID 2283089). Particulars: primary human HUVEC with PBMC; actives raise or lower the signal. The method, boiled down: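 Endothelial/PBMC co-culture; chemical added; 24 h incubation; CD69 ELISA with fluorescence detection; bidirectional fit vs DMSO.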

Read-out in experiment [6]: Monocyte Chemoattractant Protein-1 (MCP1), CCL2 (gene 6347)
The experiment in a line: BSK_SAg_MCP1: BioMAP Diversity Plus: SAg Assay for Monocyte Chemoattractant Protein-1 (MCP1) Biomarker Activity (AID 2283090). Particulars: primary human HUVEC with PBMC; actives raise or lower the signal. The method, boiled down: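 Values derive from bidirectional fitting of ELISA-measured MCP1 against DMSO controls. Readings were taken 24 h after dosing human vascular endothelial cells co-cultured with peripheral blood mononuclear cells under superantigen stimulation.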

Read-out in experiment [7]: E-selectin (Homo sapiens) (UniProt P16581)
Nature of the experiment: BSK_SAg_Eselectin: BioMAP Diversity Plus: SAg Assay for Eselectin Biomarker Activity (AID 2283091). Particulars: primary human HUVEC with PBMC; actives raise or lower the signal. The method in brief:
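E-selectin ELISA readout at 24 h post-dosing in human umbilical vein endothelial cell/PBMC co-culture; gain or loss of signal fitted relative to DMSO baseline.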

Read-out in experiment [8]: Monokine induced gamma interferon (MIG), CXCL9 (gene 4283)
The experiment in a line: BSK_SAg_MIG: BioMAP Diversity Plus: SAg Assay for Monokine induced gamma interferon (MIG) Biomarker Activity (AID 2283092). Particulars: primary human HUVEC with PBMC; actives raise or lower the signal. The method, boiled down: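 Measures CXCL9 protein by ELISA in a human vascular primary-cell co-culture (umbilical vein endothelium with PBMC) 24 h after chemical addition. Activity is scored up or down from the DMSO control.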

Experiment [9] is described as follows: BSK_SAg_PBMCCytotoxicity: PBMC Cytotoxicity Assessment in the BioMAP Diversity Plus: SAg Assay (AID 2283093).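 Also: fitted both ways against DMSO so a hit may be loss or gain of signal.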 Particulars: primary human HUVEC with PBMC. The method, boiled down:
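PBMC viability by Alamar Blue reduction, fluorescence read at 546/580 nm after 6 h dye exposure. Cells were dosed 1 h before SEB plus TSST-1 activation (20 ng/mL final each), then held 90 h; endothelial/PBMC human co-culture.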

Read-out in experiment [10]: Interleukin-8 (IL8), CXCL8 (gene 3576)
Nature of the experiment: BSK_SAg_IL8: BioMAP Diversity Plus: SAg Assay for Interleukin-8 (IL8) Biomarker Activity (AID 2283094). Particulars: primary human HUVEC with PBMC; actives raise or lower the signal. The method in brief: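 Chemicals were dosed onto a human endothelial–PBMC co-culture, and IL-8 was quantified by ELISA after 24 h. Both increases and decreases were fitted relative to DMSO.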

Experiment [11] in a line: BSK_SAg_Proliferation: Cell Proliferation Assessment in the BioMAP Diversity Plus: SAg Assay (AID 2283095).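 Also: relative cell number as total protein by SRB absorbance in sub-confluent culture.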 Particulars: primary human HUVEC with PBMC. The method in brief:
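Absorbance of sulforhodamine B at 560 nm reports total protein in a human vascular endothelial/PBMC co-culture after 96 h chemical exposure. Gain or loss of signal is fitted in both directions against DMSO.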

Experiment [12] has as its target human CYP2A6, CYP2A6 (gene 1548) (UniProt P11509). Nature of the experiment: NVS_ADME_hCYP2A6: NovaScreen (NVS) CYP450-related Enzyme Activity (ADME) Assay for human CYP2A6 (AID 2283099; active = hit-call score of the fitted dose curve at least 0.9, where 1 is the maximum). The method, boiled down:
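Insect-cell-expressed human CYP2A6 enzyme activity measured by fluorescence intensity 0.5 hour post-dosing. Compounds screened at 10 uM in duplicate, then hits tested singly in concentration series (max 20 uM); acetonitrile baseline.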

In experiment [13] the target is human CYP1A2, CYP1A2 (gene 1544) (UniProt P05177). The experiment in a line: NVS_ADME_hCYP1A2: NovaScreen (NVS) CYP450-related Enzyme Activity (ADME) Assay for human CYP1A2 (AID 2283102; active = hit-call score of the fitted dose curve at least 0.9, where 1 is the maximum;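 as to AC50: potency for inhibition since loss of fluorescence marks reduced CYP1A2 activity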). The method, boiled down: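 Fluorescence-intensity enzyme activity read-out, taken 0.5 h post-dosing, using insect-cell-derived recombinant CYP1A2 and specific fluorescent substrate. Acetonitrile served as negative control/baseline. Single-concentration duplicate screen at 10 uM, then concentration-response follow-up.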
Sequence of human CYP1A2, CYP1A2 (gene 1544) (P05177 whole entry, looked up): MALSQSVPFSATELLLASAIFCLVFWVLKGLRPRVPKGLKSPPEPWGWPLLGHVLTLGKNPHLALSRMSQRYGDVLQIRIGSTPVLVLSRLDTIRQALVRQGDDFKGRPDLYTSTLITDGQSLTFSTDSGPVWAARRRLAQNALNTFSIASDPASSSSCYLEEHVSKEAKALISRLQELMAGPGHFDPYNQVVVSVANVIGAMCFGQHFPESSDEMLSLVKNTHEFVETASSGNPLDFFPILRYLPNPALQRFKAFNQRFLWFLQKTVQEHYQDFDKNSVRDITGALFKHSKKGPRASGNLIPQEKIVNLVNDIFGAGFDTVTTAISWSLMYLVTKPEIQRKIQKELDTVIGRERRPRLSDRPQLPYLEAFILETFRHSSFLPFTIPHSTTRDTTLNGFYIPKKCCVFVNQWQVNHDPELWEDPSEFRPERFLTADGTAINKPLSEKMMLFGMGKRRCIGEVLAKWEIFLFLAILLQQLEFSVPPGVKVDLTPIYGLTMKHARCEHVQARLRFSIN

A short description of experiment [14]: BSK_SAg_SRB: Viability Assessment in the BioMAP Diversity Plus: SAg Assay (AID 2283096).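 Also: cells read one day after compound addition; hits may be either gain or loss of signal compared with DMSO.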 Particulars: primary human HUVEC with PBMC. The method, boiled down: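 Compounds were added to a human vascular co-culture of umbilical vein endothelium and PBMC. After 24 h, parallel cultures were fixed with 10% TCA, stained with 0.1% sulforhodamine B and read at 560 nm. Gain or loss of signal was fitted relative to DMSO.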

The target of experiment [15] is human CYP1A1, CYP1A1 (gene 1543) (UniProt P04798). The experiment in a line: NVS_ADME_hCYP1A1: NovaScreen (NVS) CYP450-related Enzyme Activity (ADME) Assay for human CYP1A1 (AID 2283100; active = hit-call score of the fitted dose curve at least 0.9, where 1 is the maximum). The method, boiled down: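 Read-out: fluorescence intensity from enzymatic turnover of substrate by recombinant CYP1A1, loss of signal indicating inhibition. Incubation 1 h post-dose. Primary single-point 10 uM in duplicate; actives rerun singly with top concentration 20 uM.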
Sequence of human CYP1A1, CYP1A1 (gene 1543) (P04798 whole entry, looked up): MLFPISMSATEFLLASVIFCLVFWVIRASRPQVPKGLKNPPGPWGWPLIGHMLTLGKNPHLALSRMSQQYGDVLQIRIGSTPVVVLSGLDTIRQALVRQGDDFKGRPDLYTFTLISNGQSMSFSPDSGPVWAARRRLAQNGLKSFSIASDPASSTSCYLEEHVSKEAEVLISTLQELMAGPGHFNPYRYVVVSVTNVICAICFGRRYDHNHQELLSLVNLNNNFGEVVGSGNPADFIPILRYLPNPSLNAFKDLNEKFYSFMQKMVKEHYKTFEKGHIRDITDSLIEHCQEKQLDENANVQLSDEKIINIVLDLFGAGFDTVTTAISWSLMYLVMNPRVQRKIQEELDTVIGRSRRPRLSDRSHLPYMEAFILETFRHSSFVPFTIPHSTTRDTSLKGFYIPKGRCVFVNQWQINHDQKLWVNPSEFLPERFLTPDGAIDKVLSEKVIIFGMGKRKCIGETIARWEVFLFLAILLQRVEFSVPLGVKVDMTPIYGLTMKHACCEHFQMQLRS

Experiment [16] addresses human CYP2B6, CYP2B6 (gene 1555) (UniProt P20813). Nature of the experiment: NVS_ADME_hCYP2B6: NovaScreen (NVS) CYP450-related Enzyme Activity (ADME) Assay for human CYP2B6 (AID 2283101; active = hit-call score of the fitted dose curve at least 0.9, where 1 is the maximum). The method, boiled down:
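Recombinant protein, specific fluorescent substrate, read at 1 h post-dosing. Primary: single 10 uM, duplicate; follow-up: concentration series. Activity = signal loss vs acetonitrile baseline, with positive and negative controls on every plate.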

Sequence of Tumor necrosis factor (Homo sapiens) (P01375 whole entry, looked up): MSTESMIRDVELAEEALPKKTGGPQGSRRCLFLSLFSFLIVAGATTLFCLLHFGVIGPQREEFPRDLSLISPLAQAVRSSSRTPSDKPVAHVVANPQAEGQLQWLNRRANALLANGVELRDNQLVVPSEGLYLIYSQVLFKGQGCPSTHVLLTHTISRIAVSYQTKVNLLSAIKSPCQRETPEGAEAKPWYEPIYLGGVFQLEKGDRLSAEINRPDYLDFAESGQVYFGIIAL
Sequence of human CYP2A6, CYP2A6 (gene 1548) (P11509 whole entry, looked up): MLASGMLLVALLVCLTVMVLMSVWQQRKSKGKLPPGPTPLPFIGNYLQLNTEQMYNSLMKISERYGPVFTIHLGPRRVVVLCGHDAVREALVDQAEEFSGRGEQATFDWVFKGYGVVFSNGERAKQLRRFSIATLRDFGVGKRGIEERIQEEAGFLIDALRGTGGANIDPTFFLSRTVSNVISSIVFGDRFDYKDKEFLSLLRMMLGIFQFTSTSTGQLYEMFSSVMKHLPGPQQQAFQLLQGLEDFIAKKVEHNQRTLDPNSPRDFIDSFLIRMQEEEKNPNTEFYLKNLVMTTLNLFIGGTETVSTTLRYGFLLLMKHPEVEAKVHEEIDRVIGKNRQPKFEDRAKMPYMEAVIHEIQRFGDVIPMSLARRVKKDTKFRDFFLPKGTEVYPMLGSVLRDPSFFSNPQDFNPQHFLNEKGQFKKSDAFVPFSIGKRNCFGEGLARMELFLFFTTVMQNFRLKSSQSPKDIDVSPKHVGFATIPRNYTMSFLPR
Sequence of E-selectin (Homo sapiens) (P16581 whole entry, looked up): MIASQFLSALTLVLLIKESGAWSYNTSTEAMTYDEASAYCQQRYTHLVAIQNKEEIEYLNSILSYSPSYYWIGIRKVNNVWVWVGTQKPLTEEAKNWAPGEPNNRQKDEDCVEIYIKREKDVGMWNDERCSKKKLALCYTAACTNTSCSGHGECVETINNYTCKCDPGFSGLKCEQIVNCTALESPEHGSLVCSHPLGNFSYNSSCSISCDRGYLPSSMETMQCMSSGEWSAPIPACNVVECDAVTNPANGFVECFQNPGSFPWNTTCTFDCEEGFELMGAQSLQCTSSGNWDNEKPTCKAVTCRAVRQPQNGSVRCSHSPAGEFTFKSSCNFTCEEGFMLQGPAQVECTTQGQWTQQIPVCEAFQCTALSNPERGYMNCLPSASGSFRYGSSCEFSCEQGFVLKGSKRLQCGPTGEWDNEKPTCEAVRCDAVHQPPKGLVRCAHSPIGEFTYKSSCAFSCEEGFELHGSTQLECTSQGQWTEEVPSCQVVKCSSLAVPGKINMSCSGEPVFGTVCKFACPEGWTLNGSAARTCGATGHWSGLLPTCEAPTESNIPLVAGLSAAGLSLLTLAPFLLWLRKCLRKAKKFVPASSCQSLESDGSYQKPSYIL
Sequence of human CYP2B6, CYP2B6 (gene 1555) (P20813 whole entry, looked up): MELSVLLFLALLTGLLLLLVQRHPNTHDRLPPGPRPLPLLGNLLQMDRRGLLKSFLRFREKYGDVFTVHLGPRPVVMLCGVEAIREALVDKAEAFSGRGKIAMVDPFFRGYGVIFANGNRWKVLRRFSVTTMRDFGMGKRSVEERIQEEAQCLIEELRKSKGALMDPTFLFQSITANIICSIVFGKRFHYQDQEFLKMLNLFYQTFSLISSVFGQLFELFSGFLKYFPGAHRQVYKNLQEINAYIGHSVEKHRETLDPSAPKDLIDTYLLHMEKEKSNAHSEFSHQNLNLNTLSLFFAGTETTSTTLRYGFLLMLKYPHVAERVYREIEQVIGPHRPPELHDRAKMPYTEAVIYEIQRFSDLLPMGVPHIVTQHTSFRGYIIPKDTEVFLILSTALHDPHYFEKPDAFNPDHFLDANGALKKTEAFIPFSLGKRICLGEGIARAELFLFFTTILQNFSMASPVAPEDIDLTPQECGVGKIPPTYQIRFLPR

Usually AC50 stands for the concentration at which the activity in the assay is half-maximal. On to `Cc1cccc(N)c1N`, for which the AC50 in [1] is 20 µM (active); in experiment [2], 7.16 µM (active); in experiment [5] it was 14.3 µM (active); in experiment [13], 6.94 µM (active). Moreover, the outcome in [3] is “inactive”; in experiment [4], “inactive”; with CD38, CD38 (gene 952) it was “inactive”; with CD40, CD40 (gene 958) it was “inactive”; with CD69, CD69 (gene 969), “inactive”; in experiment [6] it was “inactive”. Besides, the outcome in experiment [7], in experiment [8], in experiment [9], in experiment [10], in experiment [11] and in experiment [12] was inactive.
With `Cc1cc(N=Nc2ccccc2C)ccc1N`, the AC50 in [1] is 3.97 µM (active); in experiment [5], 20 µM (active); with CD38, CD38 (gene 952) it was 32.4 µM (active); in the experiment with CD40, CD40 (gene 958), 30.7 µM (active); in [6], 20 µM (active); in experiment [7] it was 4.75 µM (active). In addition, the AC50 in experiment [10] is 29.2 µM (active); in experiment [11], 29.2 µM (active); in [14], 9.88 µM (active); in [15], 5.4 µM (active); in experiment [16], 1.71 µM (active); in experiment [13], 0.858 µM (active). In addition, the outcome in experiment [2] is “inactive”; in [3] it was “inactive”; in experiment [4], “inactive”; with CD69, CD69 (gene 969) it was “inactive”; in experiment [8], “inactive”; in experiment [9] it was “inactive”. Moreover, in experiment [12], the result was inactive.
For the compound `O=C(Nc1ccccc1)c1ccccc1I`, the outcome is “inactive” in experiment [1]; “inactive” in experiment [2]; “inactive” in experiment [3]; “inactive” in experiment [4]; “inactive” in experiment [5]; “inactive” in the experiment with CD38, CD38 (gene 952). Also, the outcome was “inactive” in the experiment with CD40, CD40 (gene 958); “inactive” in the experiment with CD69, CD69 (gene 969); “inactive” in [6]; “inactive” in [7]; “inactive” in experiment [8]; “inactive” in [9]. Besides, the result in experiment [10], in experiment [11], in experiment [15] and in experiment [13] was inactive.
Regarding `Nc1ccc([N+](=O)[O-])cc1`, the outcome in experiment [1] was “inactive”; in experiment [2], “inactive”; in experiment [3], “inactive”; in experiment [4], “inactive”; in experiment [5] it was “inactive”; with CD38, CD38 (gene 952) it was “inactive”. Besides, the outcome with CD40, CD40 (gene 958) is “inactive”; in the experiment with CD69, CD69 (gene 969) it was “inactive”; in experiment [6], “inactive”; in experiment [7] it was “inactive”; in [8] it was “inactive”; in experiment [9] it was “inactive”. In addition, the result in experiment [10], in experiment [11] and in experiment [14] was inactive. The AC50 in experiment [12] was 8.46 µM (active).
